# Source: PubChem
# TTR transcr act: TTR transcription activation, primary screen. SH-SY5Y TTR promoter Gaussia luciferase, luminescence; 100% = recombinant luciferase protein wells. 92,000 tested, 1.3% active. activation, % at 16.7 µM. AID 1117267;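 active means activation above the mean of all tested compounds plus 3 SD, cut at about 9.5% in these data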;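 further: cells exposed to compounds for one day before reading; 0% = median of all test compound wells on the plate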
# HuH7 TTR inh: HuH7 TTR transcription inhibition, counter-screen; AID 1117279; 1,100 tested, 4% active; inhibition, % at 16.7 µM; shares compounds with TTR transcr act; HuH7 TTR promoter-Gaussia luciferase reporter, luminescence;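 active means average inhibition above the solvent-only control wells' mean plus 3 SD, cut at about 15% in these data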;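 further: 0% = cells with DMSO only and 100% = cells with inhibitor control FD; inhibitors lower well luminescence so higher value means more inhibition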
# TTR up confirm: human TTR transcription activation, confirmation. shares compounds with TTR transcr act. SHSY5Y TTR promoter Gaussia luciferase, luminescence; 100% = purified Lucia enzyme wells, no cells. activation, % at 16.7 µM. 1,100 tested, under 10 active. AID 1117280;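 active means mean activation above a set limit taken from the earlier primary screen, cut at about 11% in these data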;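 further: 0% = DMSO-treated cells and 100% = recombinant Lucia luciferase without cells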
# An asterisk follows results filed as active. The full list was thinned out, with hits kept by preference.
SMILES,TTR transcr act,others
Cc1cccc(C)c1-n1nnnc1C1c2ccccc2OCC(=O)N1Cc1ccc(F)cc1 (configuration not stated),-1,
CS(=O)(=O)N1CCC(C(=O)Nc2cccc(C(F)(F)F)c2)CC1,0,
CC1CCN(C(=O)c2[nH]cnc2C(=O)Nc2ccc(Cl)cc2)CC1,1,
N#Cc1ccccc1S(=O)(=O)N1CCN(c2nc(-c3cccs3)nc3ccccc23)CC1,1,
Cc1ccc(-n2c(CSc3nc(C)cc(C)n3)n[nH]c2=S)cc1,26*,HuH7 TTR inh=-3;TTR up confirm=-1
CC(C)(C)OC(=O)NCCc1ccccc1/C=C/S(=O)(=O)NCc1ccccc1,-1,
Nc1ncnc2c1ncn2CCN1CCOCC1,13*,HuH7 TTR inh=-5;TTR up confirm=0
O=C(N/N=C/C=C/c1ccccc1)c1cccnc1,2,
O=C(CCN1CCCCC1)NCNC(=O)CCN1CCCCC1,-1,
O=C(Cn1cnc2ccccc2c1=O)c1c[nH]c2ccccc12,-1,
COc1ccc(CNc2ncnc3cc(Cl)ccc23)cc1,-2,
CC(=O)c1cnc2cc(-c3ccc(Cl)cc3)nn2c1C,12*,HuH7 TTR inh=13;TTR up confirm=-1
COc1ccc(CCN=C(N)NS(=O)(=O)c2cccs2)cc1,3,
CNC(=O)COC(=O)c1cc(=O)[nH]c2ccccc12,1,
COC(=O)NCc1ccc2c(c1)OCO2,-1,
COc1ccc(N=C2SCC(=O)N2Cc2ccccc2)cc1,-1,
Cc1ccc([C@@H]2CC=C(C(=O)O)[C@H](c3ccccc3)N2S(=O)(=O)c2ccc(C)cc2)cc1,-1,
COc1cc(/C(C)=N/NC(=O)Cc2c(C)[nH][nH]c2=O)ccc1O,14*,HuH7 TTR inh=-5;TTR up confirm=0
COP1(=O)CCOCC[C@H](CC(C)C)NC(=O)[C@H](CC(C)C)N1 (some centres not stated),-1,
NC(N)=Nc1nc(CCN2C(=O)c3ccccc3C2=O)cs1,-1,
COC(=O)[C@]1(Sc2ccc(C)cc2)CC(=O)N[C@@H]1c1ccccc1,-1,
C[C@H]1[C@@H](NC(=O)c2ccc(O)cc2)CC[C@@]23CCCN2C(=O)CCC[C@@H]13,-1,
O=C(CC1CC2CCC1C2)NCc1cccs1 (configuration not stated),18*,HuH7 TTR inh=-10;TTR up confirm=1
O=C(CNC(=O)c1[nH]cnc1C(=O)N[C@@H](Cc1ccccc1)C(=O)OCc1ccccc1)OCc1ccccc1,5,
CCC(=O)Nc1cccc(NC(=O)CSc2nc3c(c(=O)n(C)c(=O)n3C)n2C)c1,1,
SMILES,TTR transcr act,others
CC(C)(C)[C@H]1C=C(C(=O)NCc2ccccc2)O[C@@H](OCCCCO)C1,19*,HuH7 TTR inh=-31;TTR up confirm=1
O=C(COc1ccccc1)Nc1ccc(-c2nnc(-c3ccco3)o2)cc1,19*,HuH7 TTR inh=-1;TTR up confirm=-1
COc1cccc(C2NC(=O)NC(C)=C2C(=O)Nc2ccc(C)cc2)c1 (configuration not stated),21*,HuH7 TTR inh=-11;TTR up confirm=0
O=C(Cc1ccccc1[N+](=O)[O-])NCC(=O)c1ccc2c(c1)OCO2,1,
O=C(NC1CC[C@@]23CCCN2C(=O)CCC[C@H]3C1)c1ccccc1 (some centres not stated),0,
Cc1ccc(N2C(=O)/C(=C/c3ccco3)SC2=S)cc1,-2,
CCn1c(SCC(=O)Nc2ccc(OC)cc2)nc2nc3c(cc2c1=O)CCCC3,-1,
CC(=O)N1Cc2cc(C(=O)NCC(F)(F)F)nc(-c3cccc(-c4cccnc4)c3)c2[C@@H]1CCO,-1,
CCCCC(=O)Nc1ccc(Br)cn1,1,
CCOC(=O)C1CCN(S(=O)(=O)c2ccc3c(c2)NC(=O)CS3)CC1,11*,HuH7 TTR inh=-15;TTR up confirm=0
Cc1ccc(CN2CCCCC(NC(=O)c3ccc(N(C)C)cc3)C2=O)cc1 (configuration not stated),-1,
COc1cccc(NS(=O)(=O)NC(=O)c2cn(C)c3ccccc23)c1,-1,
CC(C)(C)NC(=O)C(c1cc2ccccc2o1)n1c(=O)c(-c2ccccc2)nc2ccccc21 (configuration not stated),1,
CCCCN1C(=O)C(CC(=O)NCc2ccco2)CC(C(=O)N(C)C)=C1C (configuration not stated),2,
Cc1cc2nc(-c3cccc(Cl)c3)c(CC(C)(C)C)n2c(C)c1Br,2,
O=C(CSc1nc2ccccc2s1)Nc1ccc2c(c1)OCO2,2,
Nc1ncnc2c1ncn2[C@H]1C[C@H](O)[C@@H](CO)O1,9,
CCNC(=O)CCc1nc(-c2ccc(C(C)C)cc2)no1,0,
Cc1ccc(Cc2c(C(C)(C)C)nc3ccc(Br)cn23)cc1,1,
CC1CC(C)CN(C(=O)c2cccc(NC(=O)CC3SC(N4CCCCC4)=NC3=O)c2)C1 (configuration not stated),4,
COC(=O)C1=C(C(=O)OC)[C@@]2([C@H](Cc3ccc(C)cc3)Nc3ccccc3)C=C[C@@H]1O2,2,
Nn1cc(-c2ccccc2)nc1SCC(=O)Nc1ccc2c(c1)OCO2,14*,HuH7 TTR inh=-22;TTR up confirm=1
O=S1(=O)CC(N2CCC(Cc3ccccc3)CC2)CN1Cc1ccc(F)cc1 (configuration not stated),-2,
Cc1ccccc1OCc1csc(N)n1,-2,
CCC(C(=O)NCCc1ccc(S(N)(=O)=O)cc1)c1ccccc1 (configuration not stated),0,
SMILES,TTR transcr act,others
CSCCC(NC(=O)C1CCC(C)CC1)C(=O)O (configuration not stated),58*,HuH7 TTR inh=7;TTR up confirm=3
COc1ccc(CCNC(=O)Cn2cnc3c(nnn3Cc3ccccc3F)c2=O)cc1OC,22*,HuH7 TTR inh=-10;TTR up confirm=-1
CCCCNC(=O)Cn1cnc2c(cnn2-c2ccc(C)c(C)c2)c1=O,2,
C[C@@H](NC(=O)[C@@H]1Cc2ccccc2CN1)C(=O)Nc1ccc2c(c1)OCO2,4,
COc1ccccc1C(=O)Nc1cccc(SC)c1,0,
CCOC(=O)[C@]12CCCC3=C1N(CCC3)C(=O)[C@@H](CC(=O)NCc1cccc(C(F)(F)F)c1)C2,-2,
Cc1cc(C)nc(N2CCN(c3ccc(F)cc3)CC2)n1,-2,
